Screens deposited in PubChem by National Center for Advancing Translational Sciences (NCATS).
HT1080 IDH1KD tx: qHTS for induction of synthetic lethality in tumor cells producing 2HG: qHTS for the HT-1080-IDH1KD cell line; hit rate 2% among 360,000; Potency, µM (series often up to 46.1 µM), usual class: cytotoxic; HT-1080 IDH1 knockdown viability, ATP luminescence, 48 h
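Viability of IDH1-knockdown HT-1080 fibrosarcoma cells was assessed by CellTiter-Glo after 48 h at 37 °C with titrated compound; concentration-effect curves were classified by fit quality and response size.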
KB-V1 MDR tox: qHTS assay for MDR1-selective chemotherapeutics: Primary screen using the drug-selected MDR subline cells KB-V1; KB-V1 MDR cells viability, CellTiter-Glo, 72 h; Potency, µM (titrated, usually from 46.1 µM), actives largely listed as cytotoxic; hit rate 3.4% among 400,000; AID 1347076, 2019; note: nearly all actives have a fitted effect of over 60% in size
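Cytotoxicity via CellTiter-Glo luminescence after 72 h compound exposure at 37 degrees C. Cells: drug-selected KB-V1 line, DMEM phenol-red free plus 10% FBS. Compounds tested at multiple concentrations; normalized data fitted to concentration-effect curves.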
MCF10A rerep: A quantitative high throughput screen for small molecules that induce DNA re-replication in MCF 10a normal breast cells | MCF 10A DNA re-replication, Hoechst nuclear intensity, 48 h | Potency, µM (doses to about 46.1 µM), usual class: activators | hit rate 2.9% among 350,000 | AID 624296, 2012; note: nearly all actives have a fitted effect of over 50% in size
HT1080-NT tox: qHTS for induction of synthetic lethality in tumor cells producing 2HG: qHTS for the HT-1080-NT fibrosarcoma cell line | HT-1080-NT fibrosarcoma viability, CellTiter-Glo ATP luminescence, 48 h | Potency, µM (titrated, usually from 46.1 µM), usual class: cytotoxic | hit rate 1.6% among 360,000 | AID 686970, 2013;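 note: NT is the 2HG producing partner of a matched IDH1 knockdown line; nearly all actives have a fitted effect of over 55% in size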
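HT-1080-NT fibrosarcoma cells (2HG-overproducing), 750 cells/well in RPMI with 5% FBS, dosed after 2 h and incubated 48 h at 37C. CellTiter-Glo luminescence normalized to DMSO and no-cell wells; concentration-response curves fitted and classed.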
KB-3-1 tox: qHTS assay for MDR1-selective chemotherapeutics: Primary screen using the parental adenocarcinoma cell KB-3-1; KB-3-1 viability, CellTiter-Glo ATP luminescence, 72 h; Potency, µM (top dose mostly 46.1 µM), hits mostly cytotoxic; hit rate 1.4% among 400,000; note: nearly all actives have a fitted effect of over 60% in size
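Here the drug-naive KB-3-1 line serves as comparator for MDR sub-line selectivity; cells received compound titrations, 72 h at 37 °C, then CellTiter-Glo readout.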
SW480 rerep: A quantitative high throughput screen for small molecules that induce DNA re-replication in SW480 colon adenocarcinoma cells | AID 624297, 2012 | hit rate 1.8% among 340,000 | SW480 DNA re-replication, Hoechst DNA content imaging, 48 h | Potency, µM (series often up to 46.1 µM), most hits filed as activators; note: nearly all actives have a fitted effect of over 55% in size
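250 cells/well; 23 nL cpd via pin tool; 48 hr, 37 C, 5% CO2; Hoechst 40 min; imager read of total nuclear intensity, ex 405/em 500-530 nm.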
Numbers stand for hits; 0 = inactive; ? = inconclusive; - = no result shown; ! = not confirmed by another sample; [ ] = another dose, or the depositor's remark. In the library only some 8% were active in any assay of this set; here they are far more common. Calls come from the whole dose curve; as a rule, active = well fitted curve in the direction sought with a large enough effect; inconclusive = small, poorly fitted or top-dose-only effect, or another doubt; inactive = no such curve, though single readings can be large; an effect the other way counts as inactive or inconclusive.

SMILES	HT1080 IDH1KD tx	KB-V1 MDR tox	MCF10A rerep	HT1080-NT tox	KB-3-1 tox	SW480 rerep
Cc1ncsc1C(=O)N1N=C2/C(=C/c3ccc(N4CCOCC4)cc3)CCCC2C1c1ccc(N2CCOCC2)cc1 (stereo not drawn)	0	0	0	0	0	0
Cc1ccccc1N1CCN(C(=O)[C@@H]2CCCN2C2=NS(=O)(=O)c3ccccc32)CC1	0	?	0	0	0	0
COc1ccc(CN(C)CC2CCCN(CCc3ccc(Cl)cc3)C2)cc1OC (stereo not drawn)	16.4µM	0	?	29.1µM	?	0
CSCCC(NS(=O)(=O)c1cccc(C(F)(F)F)c1)C(=O)N1CCN(C(=O)c2ccco2)CC1 (stereo not drawn)	0	0	0	0	0	0
COc1ccc(CNC(=O)C(=O)NCc2cccnc2)cc1	0	0	0	0	0	0
CCOc1cc(NS(=O)(=O)c2ccc(Cl)cc2)c(OCC)cc1NC(=O)CC(C)C	?	11µM	0	?	0	0
Cc1nc(C(=O)Nc2cc(Cl)ccc2Cl)nn1-c1cc(OC(C)C)c(Cl)cc1Cl	0	15µM	0	?	0	0
Cc1ccc(S(=O)(=O)N(C)Cc2ccc(C(=O)NN=C3C4CC5CC(C4)CC3C5)cc2)cc1	0	0	0	0	0	0
O=C(O)[C@@H]1CCCN1	-	-	0	-	-	0
O=C(O)COc1ccc(/C=C/c2nc3ccc([N+](=O)[O-])cc3s2)cc1	0	0	12µM	?	0	0
COc1ccccc1CNC(=O)C1CCCN(S(=O)(=O)c2cccc3nonc23)C1 (stereo not drawn)	0	0	0	0	0	0
COC(=O)c1cc(C(=O)c2cc(F)ccc2O)cn2c(=O)c3c(C)c(C)sc3nc12	0	0	3.66µM	0	0	?
CCCN(C(=O)Cc1csc(-c2ccccc2)n1)C1CCS(=O)(=O)C1 (stereo not drawn)	0	-	0	0	-	0
COc1ccc(NC(=O)N(C)C[C@H]2Oc3c(NC(=O)Nc4c(C)noc4C)cccc3C(=O)N([C@H](C)CO)C[C@@H]2C)cc1	0	0	0	0	0	0
CCn1ccc(C(=O)NC2CCCC2)n1	0	0	0	0	0	0
Cc1cccc(OCCNC(=O)c2cncc(Br)c2)c1	0	0	0	0	0	0.92µM
CCC(c1nnnn1-c1ccc2c(c1)OCCO2)N1CCN(c2cccc(C)c2C)CC1 (stereo not drawn)	?	0	-	?	?	-
COc1cc(C(=O)Nc2nc(-c3cc(C)ccc3C)c(C)s2)ccc1OCC(=O)Nc1ccc(F)cc1	0	?	?	0	0	0
COc1cc(CN2CC(=O)N(c3ccc(C)cc3)C2=S)cc(OC)c1OC	0	10.3µM	0	0	?	0
CCOc1ccc2nc3cc(NCc4ccc(OC)cc4)ccc3c(N)c2c1	?	0	15µM	?	?	?
CC(C)Cc1ccc(CN2CCCC(NC(=O)c3nn(C)c(=O)c4ccccc34)C2)cc1 (stereo not drawn)	0	0	21µM	0	0	?
CCOC(=O)c1ccc(-n2ccnc2)c(NC(=O)c2ccc(Cl)cc2)c1	0	14.6µM	0	0	0	0
Cc1ccccc1OCc1nnc(SCC(=O)Nc2ccc3c(c2)OCO3)n1C	0	0	?	?	0	0
COc1ccc(C(=O)Nn2c(CC(C)C)nc3cc(OC)c(OC)cc3c2=O)c(OC)c1	0	0	0	0	0	0
Cc1ccc(S(=O)(=O)NNC(=O)NC23CC4CC(CC(C4)C2)C3)cc1	0	21µM	0	0	0	0
SMILES	HT1080 IDH1KD tx	KB-V1 MDR tox	MCF10A rerep	HT1080-NT tox	KB-3-1 tox	SW480 rerep
Cc1cc(N2CCN(c3cc(Cl)ccc3C)CC2)n2nc(-c3ccccc3)nc2n1	-	0	-	-	0	-
CC(C)(C)C1=NN(c2ccc([N+](=O)[O-])cc2)C(c2ccccc2)C1 (stereo not drawn)	0	0	0	0	0	0
CCCc1ccc(-c2cc(NC(=O)CSc3n[nH]c(N)n3)n(-c3ccccc3)n2)cc1	?	0	20.6µM	0[9.24 µM]	0	?
COc1cccc(CNc2ccc(S(N)(=O)=O)cc2)c1OC	0	?	0	0	0	18µM
CC1(C)Oc2ccc(C(=O)Nc3ccccc3F)cc2N(CC(=O)N2CCOCC2)C1=O	0	0	0	0	0	0
CCC(C)c1ccccc1N1CC(C(=O)NCCC2=CCCCC2)CC1=O (stereo not drawn)	0	23µM	0	0	0	0
COc1cc(OC)cc(C(=O)NCC(=O)OCC(=O)Nc2ncc(Cl)cc2Cl)c1	0	0	0	0	0	0
Cc1c(Cl)c([N+](=O)[O-])nn1CC(=O)NC(C)C1CC2CCC1C2 (stereo not drawn)	0	0	0	0	23.1µM	0
COc1cccc(NC(=O)Cc2nnc(SCC(=O)NC3=NCCS3)n2C)c1	0	?	0	0	0	0
Cc1ccc(-c2cc(C(F)(F)F)n3ncc(C(=O)N4CCCc5ccccc54)c3n2)cc1	0	0	0	0	0	0
COc1ccc(C(c2sc3ncnn3c2O)N2CCN(c3ccccc3F)CC2)cc1OC (stereo not drawn)	0	1.64µM	0	0	2.91µM	0
S=c1nc[nH]c2c1cnn2-c1ccccc1	0	8.2µM	0	0	?	0
Cc1c(Cc2ccc3c(c2)OCO3)sc(NC(=O)c2ccc3ccccc3c2)c1C(N)=O	0	0	14.6µM	0	?	0
COCc1c(C(=O)Nc2ccc(C)c(S(=O)(=O)N3CCOCC3)c2)oc2ccccc12	0	4.6µM	?	0	?	0
CCCOc1cccc(-c2nn(-c3ccccc3)cc2/C=C(\C#N)C(=O)NCCCn2ccnc2)c1	0	18µM	?	0	0	?
Cc1cccc(-n2nnnc2S(C)(=O)=O)c1	-	?	-	-	0	-
O=C(CSc1nnc(Cn2nnc3ccccc32)o1)N(Cc1ccc(F)cc1)c1ccccc1	?	?	0	0.282µM	5.17µM	0
Cc1nc(N2N=C3/C(=C/c4ccc(F)cc4)CCCC3C2c2ccc(F)cc2)sc1C(=O)N(C)C (stereo not drawn)	0	21µM	0	0	?	?
CCc1cc(Cn2nc(-c3ccccc3)cc2C(=O)NCCOC)on1	0	0	0	0	0	0
CC1(C)CC(=O)/C(=C(\O)c2ccccc2)C(=NCCc2ccccc2)C1	0	5.8µM	?	0	0	0
C[C@H](NC(=O)[C@H]1N2C(=O)c3ccccc3C2SC1(C)C)C(=O)N1CCN(C)CC1 (stereo partly drawn)	0	0	0	0	0	0
Cc1ccc(Cc2c(-c3cccc(Br)c3)nc3ccc(Cl)cn23)cc1	0	0	-	0	0	-
O=C(NCc1ccc2c(c1)OCO2)C1CC(c2cccc(Br)c2)=NO1 (stereo not drawn)	0	0	12µM	0	0	0
N=c1ccn(Cc2ccc(Cl)cc2Cl)cc1	0[9.24 µM]	0	0	?	6.5µM	0
